Test results: PubChem BioAssay (Tox21)
Inconclusive results are not listed. The source made the active and inactive calls. Calls follow the shape of the dose curve; as a rule, active = well fitted curve in the direction sought with a large enough effect in the repeat runs; inconclusive = weak or mixed curves; inactive = no such curve, though single readings can be large; an effect the other way counts as inactive or inconclusive.

How the values were obtained:
[1] = A CellTox Green Cytotoxicity Assay to monitor cytotoxicity in HEK293 cells - 40 hour (AID 1224871); also: nearly all actives have a fitted effect of over 45% in size
In short: (§1)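 Nonlytic real-time cytotoxicity: HEK293 + CellTox Green reagent plated, 5 h preincubation, pintool compound addition (23 nL in DMSO), 37 C for 40 h, fluorescence measured at successive time points.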

[2] = qHTS RealTime-Glo MT Cell Viability Assay in HEK293 cells - 16 hour (AID 1224872); also: top concentration of the series differs between compounds; nearly all actives have a fitted effect of over 50% in size
In short: (§2)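 Tox21 10K qHTS, HEK293, 600 cells/well, RealTime-Glo reagent co-dispensed with cells; 5 h preincubation, compound by pintool, 37 C, luminescence at 0–40 h.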

[3] = qHTS RealTime-Glo MT Cell Viability Assay in HepG2 cells - 8 hour (AID 1224873); also: nearly all actives have a fitted effect of over 55% in size
In short: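 Real-time viability: cells seeded at 600 per well together with NanoLuc and cell-permeant prosubstrate, compounds added after 5 h incubation. Luminescence tracked at 0, 8, 16, 24, 32 and 40 h of exposure.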

[4] = qHTS RealTime-Glo MT Cell Viability Assay in HEK293 cells - 40 hour (AID 1224874); settings: RealTime-Glo luminescence; max response: hits give low values; also: nearly all actives have a fitted effect of over 50% in size
In short: (§3)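 Cells were seeded together with NanoLuc luciferase and a prosubstrate that viable cells reduce to a luciferase substrate. After a 5 h incubation at 37 C/5% CO2, compounds were added and luminescence was measured repeatedly during 40 h of treatment.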

[5] = A CellTox Green Cytotoxicity Assay to monitor cytotoxicity in HEK293 cells - 24 hour (AID 1224875); also: series mostly up to about 77 µM; nearly all actives have a fitted effect of over 45% in size
In short: as §1

[6] = A CellTox Green Cytotoxicity Assay to monitor cytotoxicity in HepG2 cells - 16 hour (AID 1224876); also: nearly all actives have a fitted effect of over 45% in size
In short: (§4)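 Read-out is fluorescence of a cyanine dye excluded from live cells that stains DNA of dead HepG2 cells, with signal proportional to cytotoxicity. Plates were read at 0, 8, 16, 24, 32 and 40 h after compound addition.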

[7] = qHTS RealTime-Glo MT Cell Viability Assay in HepG2 cells - 32 hour (AID 1224877); also: nearly all actives have a fitted effect of over 55% in size
In short: (§5)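 Cells + NanoLuc/prosubstrate dispensed (600 cells/well) → 5 h at 37 C/5% CO2 → compounds in DMSO transferred → 40 h incubation at 37 C, luminescence read at 0, 8, 16, 24, 32, 40 h.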

[8] = A CellTox Green Cytotoxicity Assay to monitor cytotoxicity in HepG2 cells - 24 hour (AID 1224878); also: nearly all actives have a fitted effect of over 45% in size
In short: as §4

[9] = A CellTox Green Cytotoxicity Assay to monitor cytotoxicity in HepG2 cells - 40 hour (AID 1224879); also: nearly all actives have a fitted effect of over 40% in size
In short: as §4

[10] = qHTS RealTime-Glo MT Cell Viability Assay in HEK293 cells - 0 hour (AID 1224880)
In short: as §3

[11] = A CellTox Green Cytotoxicity Assay to monitor cytotoxicity in HEK293 cells - 32 hour (AID 1224881); also: nearly all actives have a fitted effect of over 40% in size
In short: as §1

[12] = A CellTox Green Cytotoxicity Assay to monitor cytotoxicity in HepG2 cells - 0 hour (AID 1224882); also: nearly all actives have a fitted effect of over 35% in size
In short: as §4

[13] = A CellTox Green Cytotoxicity Assay to monitor cytotoxicity in HepG2 cells - 32 hour (AID 1224883); also: nearly all actives have a fitted effect of over 50% in size
In short: as §4

[14] = A CellTox Green Cytotoxicity Assay to monitor cytotoxicity in HEK293 cells - 8 hour (AID 1224884); also: nearly all actives have a fitted effect of over 35% in size
In short: as §1

[15] = qHTS RealTime-Glo MT Cell Viability Assay in HepG2 cells - 16 hour (AID 1224885); also: nearly all actives have a fitted effect of over 50% in size
In short: as §5

[16] = qHTS RealTime-Glo MT Cell Viability Assay in HEK293 cells - 24 hour (AID 1224886)
In short: as §2

[17] = qHTS RealTime-Glo MT Cell Viability Assay in HEK293 cells - 8 hour (AID 1224887)
In short: as §3

[18] = A CellTox Green Cytotoxicity Assay to monitor cytotoxicity in HEK293 cells - 16 hour (AID 1224888); also: nearly all actives have a fitted effect of over 35% in size
In short: as §1

[19] = qHTS RealTime-Glo MT Cell Viability Assay in HepG2 cells - 0 hour (AID 1224889); also: nearly all actives have a fitted effect of over 50% in size
In short: as §5

[20] = A CellTox Green Cytotoxicity Assay to monitor cytotoxicity in HepG2 cells - 8 hour (AID 1224890); also: nearly all actives have a fitted effect of over 45% in size
In short: as §4
% is scaled to controls: 0 for no effect and ±100 for the full control effect.

Nc1ccc([N+](=O)[O-])cc1[N+](=O)[O-]
inactive: Potency [1] | Potency [2] | Potency [3] | max response [4] -23.5% | Potency [5] | Potency [6] | Potency [7] | Potency [8] | Potency [9] | Potency [10] | Potency [11] | Potency [12] | Potency [13] | Potency [14] | Potency [15] | Potency [16] | Potency [17] | Potency [18] | Potency [19] | Potency [20]

O=[N+]([O-])c1ccccc1CCl
inactive: Potency [1] | Potency [2] | Potency [3] | max response [4] 8.2% | Potency [5] | Potency [6] | Potency [7] | Potency [8] | Potency [9] | Potency [10] | Potency [11] | Potency [12] | Potency [13] | Potency [14] | Potency [15] | Potency [16] | Potency [17] | Potency [18] | Potency [19] | Potency [20]

c1ccc(C2CC2)c(OCC2=NCCN2)c1
inactive: Potency [1] | Potency [2] | Potency [3] | max response [4] 3.13% | Potency [5] | Potency [6] | Potency [7] | Potency [8] | Potency [9] | Potency [10] | Potency [11] | Potency [12] | Potency [13] | Potency [14] | Potency [15] | Potency [16] | Potency [17] | Potency [18] | Potency [19] | Potency [20]

COC(=O)C(Br)CBr (stereo unspecified)
inactive: Potency [1] | Potency [2] | Potency [3] | max response [4] -3.92% | Potency [5] | Potency [6] | Potency [7] | Potency [8] | Potency [9] | Potency [10] | Potency [11] | Potency [12] | Potency [13] | Potency [14] | Potency [15] | Potency [16] | Potency [17] | Potency [18] | Potency [19] | Potency [20]

O=C(O)C(F)(F)C(F)(F)C(F)(F)C(F)(F)C(F)(F)C(F)(F)C(F)(F)C(F)(F)C(F)(F)F
inactive: Potency [1] | Potency [2] | Potency [3] | max response [4] 1.42% | Potency [5] | Potency [6] | Potency [7] | Potency [8] | Potency [9] | Potency [10] | Potency [11] | Potency [12] | Potency [13] | Potency [14] | Potency [15] | Potency [16] | Potency [17] | Potency [18] | Potency [19] | Potency [20]

C=CC(=O)OCC(C)C
inactive: Potency [1] | Potency [2] | Potency [3] | max response [4] 15.8% | Potency [5] | Potency [6] | Potency [7] | Potency [8] | Potency [9] | Potency [10] | Potency [11] | Potency [12] | Potency [13] | Potency [14] | Potency [15] | Potency [16] | Potency [17] | Potency [18] | Potency [19] | Potency [20]

O=C(CBr)c1ccccc1
inactive: Potency [1] | Potency [2] | Potency [3] | max response [4] 3.94% | Potency [5] | Potency [6] | Potency [7] | Potency [8] | Potency [9] | Potency [10] | Potency [11] | Potency [12] | Potency [13] | Potency [14] | Potency [15] | Potency [16] | Potency [17] | Potency [18] | Potency [19] | Potency [20]

NCC(CC(=O)O)c1ccc(Cl)cc1 (stereo unspecified)
inactive: cytotoxicity increase [1] -18.6% [at 0.29 µM] | activity change, negative = cytotoxicity [2] 0.531% [at 0.29 µM] | viability change, negative = cytotoxic [3] 0.906% [at 0.29 µM] | max response [4] 8.41% | activity change [5] -19.1% [at 0.29 µM, hits give high values] | cytotoxicity increase [6] -3.17% [at 0.29 µM] | activity change, negative = cytotoxic [7] -0.345% [at 0.29 µM] | cytotoxicity [8] -3.56% [at 0.29 µM] | cytotoxicity increase [9] -9.33% [at 0.29 µM] | activity change, negative = cytotoxicity [10] -1.28% [at 0.29 µM] | cytotoxicity increase [11] -17.2% [at 0.29 µM] | cytotoxicity [12] 0.813% [at 0.29 µM] | cytotoxicity increase [13] -7.65% [at 0.29 µM] | cytotoxicity increase [14] -12.5% [at 0.29 µM] | activity change, negative = cytotoxic [15] -0.45% [at 0.29 µM] | activity change, negative = cytotoxicity [16] 4.3% [at 0.29 µM] | activity change, negative = cytotoxicity [17] 1.53% [at 0.29 µM] | activity change [18] -9.31% [at 0.29 µM, hits give high values] | activity change, negative = cytotoxicity [19] -4.46% [at 0.29 µM] | cytotoxicity increase [20] -2.04% [at 0.29 µM]

CC(Cl)C(C)Cl (stereo unspecified)
inactive: Potency [1] | Potency [2] | Potency [3] | max response [4] 1.04% | Potency [5] | Potency [6] | Potency [7] | Potency [8] | Potency [9] | Potency [10] | Potency [11] | Potency [12] | Potency [13] | Potency [14] | Potency [15] | Potency [16] | Potency [17] | Potency [18] | Potency [19] | Potency [20]

O=C(O)COc1ccc(Cl)cc1
inactive: Potency [1] | Potency [2] | Potency [3] | max response [4] 0.692% | Potency [5] | Potency [6] | Potency [7] | Potency [8] | Potency [9] | Potency [10] | Potency [11] | Potency [12] | Potency [13] | Potency [14] | Potency [15] | Potency [16] | Potency [17] | Potency [18] | Potency [20]

O=NN1CCCCCC1
inactive: Potency [1] | Potency [2] | Potency [3] | max response [4] 0.127% | Potency [5] | Potency [6] | Potency [7] | Potency [8] | Potency [9] | Potency [10] | Potency [11] | Potency [12] | Potency [13] | Potency [14] | Potency [15] | Potency [16] | Potency [17] | Potency [19] | Potency [20]

Nc1ccc(N=Nc2ccc(-c3ccc(N=Nc4c(S(=O)(=O)O)cc5cc(S(=O)(=O)O)c(N=Nc6ccccc6)c(O)c5c4N)cc3)cc2)c(N)c1
inactive: Potency [1] | Potency [2] | Potency [3] | max response [4] 23.2% | Potency [5] | Potency [6] | Potency [7] | Potency [8] | Potency [9] | Potency [10] | Potency [11] | Potency [12] | Potency [13] | Potency [14] | Potency [15] | Potency [16] | Potency [17] | Potency [18] | Potency [20]

O=NN1CCNCC1
inactive: Potency [1] | Potency [2] | Potency [3] | max response [4] 9.64% | Potency [5] | Potency [6] | Potency [7] | Potency [8] | Potency [9] | Potency [10] | Potency [11] | Potency [12] | Potency [13] | Potency [14] | Potency [15] | Potency [16] | Potency [17] | Potency [19] | Potency [20]
